Results taken from PubChem BioAssay AID1851 (National Center for Advancing Translational Sciences (NCATS), 2009).
Several values for one entry are separate records, joined by “and”; a condition that tells them apart may be missing. Identical values can stand only once. In all, about 16,000 compounds went through this assay and about 5,700 (36%) were called active. Inconclusive results (about 24%) are left out. This is one part of the list. A number with no mark means an inactive call. Calls come from the whole dose curve; as a rule, active = well fitted curve in the direction sought with a large enough effect; inconclusive = small, poorly fitted or top-dose-only effect, or effect the other way; inactive = no such curve, though single readings can be large or run the other way.

These molecules were tested against Cytochrome P450 1A2 (Homo sapiens) (UniProt P05177) (assay: Cytochrome panel assay with activity outcomes). Conditions: recombinant CYP, pro-luciferin dealkylation, luminescence, p450-cyp1a2; series mostly up to 57.1 µM.
Cytochrome P450 1A2 (Homo sapiens), sequence (P05177 whole entry, looked up): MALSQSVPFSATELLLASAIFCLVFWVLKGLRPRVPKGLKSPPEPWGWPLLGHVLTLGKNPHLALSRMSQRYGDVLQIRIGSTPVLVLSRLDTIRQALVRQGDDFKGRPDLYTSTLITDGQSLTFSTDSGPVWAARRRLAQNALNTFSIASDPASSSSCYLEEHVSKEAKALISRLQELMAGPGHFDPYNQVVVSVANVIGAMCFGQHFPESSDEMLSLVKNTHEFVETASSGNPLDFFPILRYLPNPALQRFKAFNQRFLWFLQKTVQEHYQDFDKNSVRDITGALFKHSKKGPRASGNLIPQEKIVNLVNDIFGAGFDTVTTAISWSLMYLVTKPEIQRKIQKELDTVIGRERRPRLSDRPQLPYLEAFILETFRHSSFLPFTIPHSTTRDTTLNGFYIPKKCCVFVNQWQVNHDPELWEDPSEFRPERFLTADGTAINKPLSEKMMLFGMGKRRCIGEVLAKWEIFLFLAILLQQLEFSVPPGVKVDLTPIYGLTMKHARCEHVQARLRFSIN
% is set by controls: 0 for no effect and ±100 for the full control effect.

SMILES	activity, negative = inhibition	AC50
CC(C)Nc1nc(NC(C)(C)C)nc(Oc2ccc(=O)n(-c3ccccc3)n2)n1		inactive
C[C@H](NC(=O)/C(C#N)=C/c1ccc(O)c(O)c1)c1ccccc1		15.8 µM (active)
C[C@@H]1CN(CCCn2c3ccccc3c3ccccc32)C[C@H](C)N1		0.794 µM (active)
N[C@H](C(=O)N[C@@H]1C(=O)N2C(C(=O)O)=C(Cl)CS[C@@H]12)c1ccccc1		inactive
COc1cccc(-c2nccc(NCc3ccc(OC)cc3OC)n2)c1		1 µM (active)
CN1CCCC2(CCN(C(=O)c3cnccn3)CC2)C1		inactive
C[N+]1(C)C[C@@H](O)C[C@@H]1C(=O)[O-]		inactive
CC(C)c1ccc(/C=C2\C=C(c3ccc4ccccc4c3)OC2=O)cc1	-24.7% [at 2.29 µM]	
COc1ccc(CC(=O)O/N=C(\N)Cc2ccc(OC)cc2)cc1		inactive
Cc1ccc(C(C2C(=O)CC(C)(C)CC2=O)C2C(=O)CC(C)(C)CC2=O)s1		inactive
COCc1nc2c([nH]1)c(=O)n(C)c(=O)n2CC(C)C		12.6 µM (active)
CN(C)CC(C)(C)CN1c2ccccc2Sc2ccccc21	-17.7% [at 11.4 µM]	
O=C(CCNC(=O)Cn1ccc2ccccc2c1=O)NCCCN1CCN(c2ccc(F)cc2)CC1		inactive
Cc1nn2c([nH]c(=O)c3ccccc32)c1C=O		2.51 µM (active)
CC(=O)Nc1nc2ccccc2n1Cc1ccccc1		14.1 µM (active)
COc1ccccc1CN(Cc1cc2cc3c(cc2[nH]c1=O)OCCO3)Cc1nnnn1Cc1ccco1		17.8 µM (active)
Cc1cc(C=O)c(C)n1-c1ccc(N2CCCCC2)c([N+](=O)[O-])c1		14.1 µM (active)
Nc1ncnc2c1ncn2[C@@H]1O[C@@H](C(=O)NC2CC2)[C@H](O)[C@@H]1O		inactive
CC(C)CO/N=C1/[C@H]2O[C@@H]2[C@@H](O)[C@H]2[C@H]1CCn1c(=O)n(C)c(=O)n12	8.17% [at 11.4 µM]	
CC(c1ccccc1C(O)c1ccccc1)N(C)C (stereo unspecified)		inactive
COc1ccc(COC(=O)N/N=C2/C[C@@H](O)[C@@H](O)[C@@H]3[C@@H]4C(=O)N([C@@H](C)c5ccccc5)C(=O)[C@H]4CC[C@H]23)cc1	-2.7% [at 11.4 µM]	
C[C@@H](CNC(N)=O)NC(N)=O	-12.2% [at 11.4 µM]	
Cc1ccc(CS(=O)(=O)CCC(=O)NCCCN2CCCC2)cc1		inactive

SMILES	activity, negative = inhibition	AC50
Cc1noc(C)c1-c1cc(Nc2ccccc2)ncn1		1.26 µM (active)
CN=c1nc(-c2ccccc2)n(-c2ccccc2)s1		5.01 µM (active)
COC(=O)c1cc(NC(=O)CC2NC3CCCCC3NC2=O)cc(C(=O)OC)c1 (stereo unspecified)		inactive
O=[N+]([O-])c1ccc2nc(-c3ccccc3)n(OCc3ccc(Cl)cc3)c2c1		2.24 µM (active)
COc1ccc(C2(C(=O)N3CCOCC3)CCCC2)cc1		inactive
CCOCC(=O)Nc1cc(C(=O)Nc2ccccc2)ccc1Cl		2.51 µM (active)
CCc1cc2c(c(CC)n1)CCC(=O)N2Cc1ccc(-c2ccccc2-c2nn[nH]n2)cc1		inactive
CC(C)(C)COS(=O)OCC(C)(C)C	-15.5% [at 11.4 µM]	
Cc1ccc(-c2ccc(CCC(=O)O)n2CC2CCCO2)cc1 (stereo unspecified)		inactive
Cc1cc(C(=O)O)c(=O)[nH]c1C		inactive
COc1ccc(O[C@H]2C=C[C@@H](c3ccccc3)O[C@H]2COC(=O)CC/C(C)=N\O[C@@H](C)c2cn([C@H](CO)Cc3ccccc3)nn2)cc1	-0.286% [at 11.4 µM] and -5.55% [at 11.4 µM]	
CC(C)CC(=O)N[C@H](C(=O)N[C@H](C(=O)N[C@@H](CC(C)C)[C@H](O)CC(=O)N[C@@H](C)C(=O)N[C@@H](CC(C)C)[C@H](O)CC(=O)O)C(C)C)C(C)C	1.07% [at 25.6 µM]	
N#Cc1cccc(-c2nc3cnc(Oc4cccc(Cl)c4)nc3n(C3CC3)c2=O)c1		2.51 µM (active)
CC1(C)CC(O)CC(C)(C)N1CC(O)COCCOc1ccc(Br)cc1 (stereo unspecified)		inactive
COc1ccc(CNc2ncncc2-c2ccc(N(C)C)cc2)c(OC)c1		0.631 µM (active)
COc1cccc(-c2ccc3ncnc(N4CCOCC4)c3c2)c1		1 µM (active)
O=C(CSc1nc2ccccc2c(=O)n1NC(=O)Cc1ccccc1)NCc1ccccc1Cl		15.8 µM (active)
CCc1nnc(NC(=O)CSc2nc(C3CCCCC3)nc3ccccc23)s1		inactive
Cc1ccc(/C=N/n2c(COc3ccccc3)n[nH]c2=S)s1		0.501 µM (active)
CCCc1nnc(SCC(=O)N2CCCCC2C)n1CC1CCCO1 (stereo unspecified)		inactive
CCN(CC)CCOC(=O)C(c1ccccc1)c1ccccc1		5.01 µM (active)
COC(=O)c1sccc1NC(=O)c1cc(-c2ccc(C)cc2C)nc2ccccc12		inactive
CCCCN1C2=NCCCN2c2ccccc21		25.1 µM (active)

SMILES	activity, negative = inhibition	AC50
CCOc1ccc(C(F)(F)F)cc1NC(=O)c1ccc(OC)c([N+](=O)[O-])c1		3.55 µM (active)
COc1ncc2nc(-c3ccccc3)c(=O)n(C)c2n1		1.58 µM (active)
COc1ccc(NC(=O)CN(C)S(=O)(=O)c2ccc(Cl)cc2)c([N+](=O)[O-])c1		inactive
N#Cc1cccc(NC(=O)N2CC[C@@]3(CCCN(C(=O)c4ccncc4)C3)C2)c1		inactive
C[C@@H](C(=O)Nc1ccc2ccccc2c1)[C@@H]1C[C@@]1(C)[C@@H](N)c1ccccc1		15.8 µM (active)
O=c1cc(-c2ccccc2)oc2cc(O)c(O)c(O)c12		0.501 µM (active)
OC(CCN1CCCCC1)(c1ccccc1)c1ccccc1		inactive
Cc1nn(-c2ccccc2)c(C)c1/C=N/NC(=O)c1cc(-c2ccc(Cl)s2)[nH]n1		14.1 µM (active)
CN1CCCN(S(=O)(=O)c2ccc3c(c2)OCCO3)CC1		inactive
N#C/C(=C\NC(=S)c1ccncc1)c1nc2ccccc2s1		3.16 µM (active)
Nc1ccc(Sc2cnn(-c3ccccc3)c(=O)c2Cl)cc1		5.01 µM (active)
FC(F)(F)c1ccccc1-c1ccc2ncnc(N3CCOCC3)c2c1		0.251 µM (active)
CN1C(=O)OC(C)(C)C1=O	-1.91% [at 25.6 µM]	
O=c1[nH][nH]c(C(F)(F)F)c1C=Nc1cccc(Cl)c1		12.6 µM (active)
Cc1ccc(OCCCOc2cccc3cccnc23)cc1C		2.82 µM (active)
O=c1c(-c2ccc(F)cc2)nc2cnc(N3CCOCC3)nc2n1Cc1cccs1		12.6 µM (active)
CCc1cc[n+](-c2nc3ccccc3nc2C(=C=[N-])C#N)cc1		inactive
CO[C@H]1COC(=O)[C@@H](Cc2ccccc2)NC(=O)[C@@H](C)COC(=O)CCC[C@@H]1C	-3.47% [at 11.4 µM]	
CC(=O)N1CCC[C@@]2(CCN(c3ccccc3)C2)C1		inactive
N[C@@H]1[C@@H]2[C@@H]3C[C@H]4N(CC[C@@]14C(=O)C(=O)O)CC3=CCO[C@@H]2CC(=O)O	-16.1% [at 11.4 µM]	
CS(=O)(=O)N1CCC2(CC1)CN(c1ccncc1)C2		inactive
CCc1c(C)c(C#N)c2nc3ccccc3n2c1N1CCN(c2cc(C)ccn2)CC1		inactive
CC(C)CN1CCCC2(CCN(C(=O)c3cccc(F)c3)CC2)C1		inactive

SMILES	activity, negative = inhibition	AC50
CN(C)S(=O)(=O)Oc1ccsc1C(=O)Nc1cccc(Cl)c1		1.41 µM (active)
CCc1c2c(nc3cccc(SC)c13)COC2		2.51 µM (active)
CN(C)CCC=C1c2ccccc2C=Cc2ccccc21		inactive
COC(=O)C1=C(N)Oc2cc(C)n(CC3CCCO3)c(=O)c2C1c1ccccc1OC (stereo unspecified)		inactive
Cn1c2c(c(=O)n(C)c1=O)CN(CCN1CCNCC1)CN2		inactive
Cn1ncc(Cl)c1C(=O)Nc1cccnc1		3.55 µM (active)
CN(C)c1ncc2nc(-c3ccc(F)cc3)c(=O)n(C)c2n1		1.58 µM (active)
Cc1cc2c(ncn2Cc2ccccc2)c([N+](=O)[O-])c1C		5.62 µM (active)
O=C(NNC(=O)c1ccccc1-n1cccc1)c1ccccc1		inactive
CN(C)Cc1ccccc1-c1nc(N2CCOCC2)c2ccccc2n1		20 µM (active)
O=C(c1cnccn1)N1CCC2(CC1)CN(c1ccccc1)C2		inactive
COc1cccc(NC(=O)CSc2nnc(CN3CCOCC3)n2C)c1		inactive
CC#CCCCC(=O)Nc1cc(OC)nc(OC)n1		0.355 µM (active)
Nc1cccc2cnccc12		12.6 µM (active)
CCOc1ccc(C(=O)Nc2ccc(Cl)cn2)cc1Cl		1.26 µM (active)
C[N+]1(C)CCC(=C(c2ccccc2)c2ccccc2)CC1		inactive
CC(=O)NCCNc1ncnc2ccc(-c3ccc4c(c3)OCO4)cc12		0.501 µM (active)
Cc1cc(C)n(C(=O)c2cc3ccccc3c(=O)o2)n1		7.08 µM (active)
Cc1cccc(C(=O)NNC(=O)C2CCCO2)c1 (stereo unspecified)		inactive
COC(=O)C1=C(CSc2nncn2C)NC(=O)NC1c1ccc(F)cc1 (stereo unspecified)		inactive
C[C@@]1(C(NC(=O)c2cccs2)c2ccc(-c3ccccc3)cc2)C[C@H]1C1CCCCC1 (stereo partly specified)		inactive
COc1c(/C=N/Nc2ccc([N+](=O)[O-])cc2[N+](=O)[O-])c(C)nn1-c1ccccc1		inactive
